# Assay results as given in PubChem BioAssay (Tox21).
# Several values for one entry are separate records, joined by “and”; a condition that tells them apart may be missing. Equal values may be shown once. Inconclusive results are not listed. A call without a number means that no potency is given here. The source holds several records for some structures; these can differ, active in one and inactive in another. Activity calls are given as the source filed them. Unless noted, calls come from the whole dose curve; as a rule, active = well fitted curve in the direction sought with a large enough effect in the repeat runs; inconclusive = weak or mixed curves; inactive = no such curve, though single readings can be large; an effect the other way counts as inactive or inconclusive.
# Assays:
# [1] = qHTS assay to identify small molecule agonists of the peroxisome proliferator-activated receptor delta (PPARd) signaling pathway - cell viability counter screen (AID 743211); note: nearly all actives have a fitted effect of over 55% in size; note: potency is the fitted concentration of half-maximal effect
# Method in brief: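 Following 5 h plating at 37 C and 5% CO2, PPARd UAS-bla HEK293H cells took up test compounds for 17 h. Viability was quantified by luminescence 30 min after CellTiter-Glo addition at room temperature.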
# [2] = target: Peroxisome proliferator-activated receptor delta (Homo sapiens) (UniProt Q03181); assay: qHTS assay to identify small molecule agonists of the peroxisome proliferator-activated receptor delta (PPARd) signaling pathway (AID 743212; calls by dose curve)
# Sequence of Peroxisome proliferator-activated receptor delta (Homo sapiens) (Q03181 whole entry, looked up): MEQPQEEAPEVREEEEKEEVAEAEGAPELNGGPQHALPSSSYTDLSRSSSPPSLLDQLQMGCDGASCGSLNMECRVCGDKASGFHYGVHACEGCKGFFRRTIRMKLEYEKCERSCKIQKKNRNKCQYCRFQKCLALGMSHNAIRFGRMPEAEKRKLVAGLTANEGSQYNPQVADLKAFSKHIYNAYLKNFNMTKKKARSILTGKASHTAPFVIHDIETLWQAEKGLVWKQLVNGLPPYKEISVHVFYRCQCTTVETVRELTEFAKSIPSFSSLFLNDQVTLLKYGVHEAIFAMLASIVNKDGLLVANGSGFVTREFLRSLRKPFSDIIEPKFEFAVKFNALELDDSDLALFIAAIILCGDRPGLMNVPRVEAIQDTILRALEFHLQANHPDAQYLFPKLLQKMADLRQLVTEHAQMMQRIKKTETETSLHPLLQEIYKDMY
# Method in brief: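 GeneBLAzer PPARd UAS-bla HEK293H cells (beta-lactamase reporter under UAS control), plated and rested 5 h at 37 C, then exposed to compounds in DMSO at 37 C; LiveBLAzer B/G FRET substrate added, 2 h room temperature, fluorescence read.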
# [3] = qHTS assay to identify small molecule antagonists of the peroxisome proliferator-activated receptor delta (PPARd) signaling pathway - cell viability counter screen (AID 743213); note: nearly all actives have a fitted effect of over 50% in size; note: potency is the fitted concentration of half-maximal effect
# Method in brief: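 Luminescence from CellTiter-Glo, added after the bla read and incubated 30 min at room temperature, gives viability of HEK293H PPARd-bla cells exposed to compounds for 17 h at 37 C with 300 nM L165041.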
# [4] = target: Peroxisome proliferator-activated receptor delta (Homo sapiens) (UniProt Q03181); assay: qHTS assay to identify small molecule antagonists of the peroxisome proliferator-activated receptor delta (PPARd) signaling pathway (AID 743215; active = well fitted inhibition curve with a large enough effect in the signal ratio in the repeat runs, not every such curve was filed as active; the % refers to the signal ratio;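 note: cells stimulated with agonist L165041 at 300 nM final during compound exposure; series mostly up to about 62 µM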)
# Method in brief: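 Antagonist-mode beta-lactamase reporter screen: HEK293H cells with UAS-bla under PPARd control, stimulated by 300 nM L165041 (final) alongside test compound for 17 h at 37 C, then FRET fluorescence after 2 h substrate incubation.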
# [5] = qHTS assay to identify small molecule agonists of the farnesoid-X-receptor (FXR) signaling pathway - cell viability counter screen (AID 743218); note: nearly all actives have a fitted effect of over 45% in size; note: potency is the fitted concentration of half-maximal effect
# Method in brief: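 In GeneBLAzer FXR-UAS-bla HEK 293T cells, compounds act for 16 h at 37 C. Cell viability is then scored in the reporter wells by CellTiter-Glo, 30 min at RT, luminescence.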
# [6] = target: Bile acid receptor (Homo sapiens) (UniProt Q96RI1); assay: qHTS assay to identify small molecule agonists of the farnesoid-X-receptor (FXR) signaling pathway (AID 743220; active = well fitted activation curve with a large enough effect in the signal ratio in the repeat runs, not every such curve was filed as active; the % refers to the signal ratio)
# Sequence of Bile acid receptor (Homo sapiens) (Q96RI1 whole entry, looked up): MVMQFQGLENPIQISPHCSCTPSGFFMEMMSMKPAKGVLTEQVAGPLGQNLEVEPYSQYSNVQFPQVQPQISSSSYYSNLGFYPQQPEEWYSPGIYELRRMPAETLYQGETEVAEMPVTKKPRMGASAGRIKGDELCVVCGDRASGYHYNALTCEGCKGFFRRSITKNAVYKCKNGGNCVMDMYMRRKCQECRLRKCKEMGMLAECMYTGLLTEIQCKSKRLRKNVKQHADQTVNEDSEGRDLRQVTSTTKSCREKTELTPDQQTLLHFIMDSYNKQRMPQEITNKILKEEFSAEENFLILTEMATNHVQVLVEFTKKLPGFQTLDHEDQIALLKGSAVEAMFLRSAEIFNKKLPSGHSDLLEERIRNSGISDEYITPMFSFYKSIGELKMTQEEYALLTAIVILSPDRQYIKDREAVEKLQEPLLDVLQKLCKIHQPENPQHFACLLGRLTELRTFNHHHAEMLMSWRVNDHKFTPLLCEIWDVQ
# Method in brief: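 Beta-lactamase reporter under UAS control in GeneBLAzer FXR HEK 293T cells (5000/well) measured with LiveBLAzer FRET substrate after 2 h at room temperature. Compound exposure lasted 16 h at 37C.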
# [7] = qHTS assay to identify small molecule antagonists of the farnesoid-X-receptor (FXR) signaling pathway - cell viability counter screen (AID 743221; active = well fitted cell-killing curve with a large enough effect in the repeat runs, not every such curve was filed as active; note: nearly all actives have a fitted effect of over 50% in size; note: potency is the fitted concentration of half-maximal effect)
# Method in brief: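 Compound effects on cell number were measured as CellTiter-Glo luminescence in HEK 293T cells expressing FXR-UAS-bla, after 16 h at 37 C with 50 uM CDCA (final).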
# [8] = target: Vitamin D3 receptor (Homo sapiens) (UniProt P11473); assay: qHTS assay to identify small molecule agonists of the vitamin D receptor (VDR) signaling pathway (AID 743222; calls by dose curve)
# Sequence of Vitamin D3 receptor (Homo sapiens) (P11473 whole entry, looked up): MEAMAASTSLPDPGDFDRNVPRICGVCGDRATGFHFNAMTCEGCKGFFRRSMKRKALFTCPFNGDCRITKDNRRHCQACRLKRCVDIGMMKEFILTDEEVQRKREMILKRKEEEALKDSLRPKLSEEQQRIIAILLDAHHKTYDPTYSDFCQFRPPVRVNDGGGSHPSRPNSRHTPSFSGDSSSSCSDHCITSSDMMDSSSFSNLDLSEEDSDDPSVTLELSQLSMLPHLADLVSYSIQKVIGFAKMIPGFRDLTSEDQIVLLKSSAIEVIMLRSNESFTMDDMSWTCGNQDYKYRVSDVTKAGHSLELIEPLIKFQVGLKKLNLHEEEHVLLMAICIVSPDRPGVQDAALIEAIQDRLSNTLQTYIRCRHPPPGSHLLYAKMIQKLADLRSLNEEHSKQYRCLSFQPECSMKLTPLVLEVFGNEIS
# Method in brief: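 Agonist activity measured in VDR-bla reporter cells. Exposure 16 h, 37C, 5% CO2; detection by B/G FRET substrate, 2 h RT.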
# [9] = target: Vitamin D3 receptor (Homo sapiens) (UniProt P11473); assay: qHTS assay to identify small molecule antagonists of the vitamin D receptor (VDR) signaling pathway (AID 743223; active = well fitted inhibition curve with a large enough effect in the signal ratio in the repeat runs, not every such curve was filed as active; the % refers to the signal ratio)
# Method in brief: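 Beta-lactamase activity in VDR-bla cells is measured by FRET substrate fluorescence (2 h, room temperature) after cells spend 16 h at 37C with test compound and 3 nM final 1alpha,25-dihydroxyvitamin D3.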
# [10] = qHTS assay to identify small molecule agonists of the vitamin D receptor (VDR) signaling pathway - cell viability counter screen (AID 743224); note: nearly all actives have a fitted effect of over 50% in size; note: potency is the fitted concentration of half-maximal effect
# Method in brief: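 VDR-bla cell line, quantitative HTS format; 16 h compound incubation (37C, 5% CO2); ATP-based CellTiter-Glo luminescence measured in the reporter assay wells.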
# [11] = qHTS assay to identify small molecule antagonists of the vitamin D receptor (VDR) signaling pathway - cell viability counter screen (AID 743225); note: nearly all actives have a fitted effect of over 50% in size; note: potency is the fitted concentration of half-maximal effect
# Method in brief: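 In this counter screen, VDR-bla HEK 293T cells receive test compound plus 3 nM final calcitriol for 16 h at 37C. Room-temperature steps of 2 h with the beta-lactamase substrate, then 30 min with CellTiter-Glo, precede the luminescence read.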
# [12] = qHTS assay to identify small molecule agonists of the endoplasmic reticulum stress response signaling pathway (AID 1159516; active = well fitted activation curve with a large enough effect in the signal ratio in the repeat runs, not every such curve was filed as active; the % refers to the signal ratio)
# Method in brief: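 ER stress element reporter (bla) in HeLa. 1,500 cells/well, overnight attachment; 5 hr compound; 2 hr RT substrate; dual-emission fluorescence.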
# [13] = qHTS assay to identify small molecule antagonists of the retinoid-related orphan receptor gamma (ROR-gamma) signaling pathway - cell viability counter screen (AID 1159520); note: nearly all actives have a fitted effect of over 50% in size; note: potency is the fitted concentration of half-maximal effect
# Method in brief: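 Tet-on ROR gamma CHO cells (1,000/well) were plated 4 hr, given compounds in DMSO for 2 hr at 37 C, then induced with 1 uM final doxycycline for 16 hr. Viability was read as ATP by CellTiter-Glo luminescence after 30 min.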
# [14] = qHTS assay to identify small molecule agonists of the AP-1 signaling pathway - cell viability counter screen (AID 1159525; calls by dose curve; note: nearly all actives have a fitted effect of over 55% in size; note: potency is the fitted concentration of half-maximal effect)
# Method in brief: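 ME-180 AP-1-bla, 2500 cells/well, Opti-MEM + 0.5% dialyzed FBS; overnight 37 °C; cpd 15-pt titration, 5 h 37 °C; CellTiter-Glo 30 min RT; luminescence read; normalised to TOAB and DMSO controls.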
# [15] = qHTS assay to identify small molecule agonists of the AP-1 signaling pathway (AID 1159526; calls by dose curve)
# [16] = target: Retinoic acid receptor RXR-alpha (Homo sapiens) (UniProt P19793); assay: qHTS assay to identify small molecule agonists of the RXR signaling pathway (AID 1159527; calls by dose curve; note: nearly all actives have a fitted effect of over 35% in size)
# Sequence of Retinoic acid receptor RXR-alpha (Homo sapiens) (P19793 whole entry, looked up): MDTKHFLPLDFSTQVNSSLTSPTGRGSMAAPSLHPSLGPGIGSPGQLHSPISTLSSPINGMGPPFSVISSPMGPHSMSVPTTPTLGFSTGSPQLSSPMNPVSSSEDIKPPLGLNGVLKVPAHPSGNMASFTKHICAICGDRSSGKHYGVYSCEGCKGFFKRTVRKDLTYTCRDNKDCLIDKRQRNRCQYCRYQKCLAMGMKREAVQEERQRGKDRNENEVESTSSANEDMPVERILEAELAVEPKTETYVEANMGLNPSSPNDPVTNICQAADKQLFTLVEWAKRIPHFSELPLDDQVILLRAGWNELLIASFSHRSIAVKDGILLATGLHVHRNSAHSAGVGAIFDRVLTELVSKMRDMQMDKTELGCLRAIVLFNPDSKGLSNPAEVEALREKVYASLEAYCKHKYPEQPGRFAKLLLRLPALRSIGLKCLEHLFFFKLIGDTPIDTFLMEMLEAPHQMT
# Method in brief: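 Fluorescence ratio readout (460 vs 530 nm) from GeneBLAzer RXR-alpha HEK 293T cells after 16 hr compound treatment; cells seeded 5 hr beforehand in low-serum, charcoal-stripped medium.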
# [17] = target: Nuclear receptor ROR-gamma (Homo sapiens) (UniProt P51449); assay: qHTS assay to identify small molecule antagonists of the retinoid-related orphan receptor gamma (ROR-gamma) signaling pathway (AID 1159521; note: nearly all actives have a fitted effect of over 50% in size; note: potency is the fitted concentration of half-maximal effect)
# Method in brief: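 Screening format: cell-based luciferase reporter in CHO cells with doxycycline-inducible RORγ. Compound pre-exposure lasts 2 h, doxycycline is 1 uM final, induction runs 16 h at 37 C, and ONE-Glo luminescence is read.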
# [18] = qHTS assay to identify small molecule agonists of the endoplasmic reticulum stress response signaling pathway - cell viability counter screen (AID 1159517; calls by dose curve; note: nearly all actives have a fitted effect of over 50% in size; note: potency is the fitted concentration of half-maximal effect)
# Method in brief: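 Luminescence readout: CellTiter-Glo, 30 min RT, same wells as the ESRE-bla reporter read. HeLa ESRE-bla, 1,500 cells/well, o/n 37 C; cpd 5 hr 37 C/5% CO2.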
SMILES,Potency [1],Potency [2],Potency [3],Potency [4],Potency [5],Potency [6],Potency [7],Potency [8],Potency [9],Potency [10],Potency [11],Potency [12],Potency [13],Potency [14],Potency [15],Potency [16],Potency [17],Potency [18]
CC(Cc1ccc2c(c1)OCO2)NO (stereo not drawn),inactive,inactive,inactive,inactive,inactive,inactive,inactive,inactive,inactive,inactive,inactive,inactive,inactive,inactive,inactive,inactive,–,–
COc1ccc2c(c1OC)C(=O)O[C@@H]2[C@H]1c2cc3c(cc2CCN1C)OCO3,inactive,inactive,inactive,inactive,inactive,–,inactive,–,–,inactive,–,inactive,inactive,inactive,inactive,inactive,inactive,–
ClSC(Cl)(Cl)Cl,–,inactive,–,inactive,–,–,inactive,–,–,inactive,–,inactive,inactive,inactive,–,inactive,inactive,inactive
CC(C)C(Br)C(=O)NC(N)=O (stereo not drawn),–,inactive,inactive,inactive,inactive,inactive,inactive,inactive,inactive,–,inactive,inactive,inactive,–,inactive,–,inactive,inactive
COc1ccc(Cc2nccc3cc(OC)c(OC)cc23)cc1OC,inactive,inactive,inactive,–,–,–,–,–,–,inactive,inactive,inactive,–,inactive,inactive,inactive,4.22 µM (active),inactive
CCOC(=O)Cc1ccccc1,inactive,inactive,–,inactive,inactive,inactive,inactive,–,inactive,–,–,inactive,inactive,inactive,inactive,inactive,inactive,–
[Cl][Hg][c]1ccccc1,–,–,2.19 µM (active),–,1.55 µM (active),–,1.38 µM (active),inactive,–,692 nM (active),–,–,1.09 µM (active),1.38 µM (active),–,–,0.611 µM (active),11 µM (active)
Cc1cnc2c(C(=O)O)c(Cl)ccc2c1,inactive,–,–,–,inactive,inactive,inactive,–,–,inactive,inactive,inactive,inactive,inactive,inactive,inactive,–,–
Cc1ccccc1OP(=O)(Oc1ccccc1C)Oc1ccccc1C,–,inactive,–,–,inactive,inactive,–,–,inactive,–,inactive,inactive,–,inactive,–,–,54.7 µM (active),inactive
ClC1=C(Cl)[C@]2(Cl)[C@H]3[C@H]([C@@H]4C=C[C@H]3C4)[C@@]1(Cl)C2(Cl)Cl,inactive and 15.5 µM (active),inactive,inactive,inactive,38.9 µM (active),–,inactive,–,inactive,inactive and 54.9 µM (active),inactive,–,61 µM (active),38.9 µM (active),–,inactive,54.4 µM (active),21.8 µM (active) and 49 µM (active)
CCC[CH2][Sn]([CH2]CCC)([CH2]CCC)[O][Sn]([CH2]CCC)([CH2]CCC)[CH2]CCC,0.676 µM (active),–,0.759 µM (active),–,0.479 µM (active),–,1.2 µM (active),–,–,–,852 nM (active),–,0.336 µM (active),0.537 µM (active),–,–,0.168 µM (active),0.269 µM (active)
Clc1ccc(C(c2ccc(Cl)cc2)C(Cl)Cl)cc1,44.4 µM (active),inactive,–,inactive,–,inactive,inactive,–,inactive,–,–,–,–,24.9 µM (active) and 34.7 µM (active),–,–,55.4 µM (active) and 54.5 µM (active),22.2 µM (active) and 54.9 µM (active)
Nc1ccccc1-c1ccccc1,inactive,–,–,inactive,–,–,inactive,–,–,inactive,inactive,inactive,inactive,inactive,inactive,–,inactive,–
